From PubChem
MmCpn inh: inhibitors of Methanococcus maripaludis chaperonin TRiC (MmCpn). purified Mm-Cpn ATPase, ADP Transcreener TR-FRET. Potency, µM (doses to about 76.9 µM), inactives show at the top dose activity, negative = inhibition, usual class: inhibitors. 330,000 compounds, 0.031% hits; further: potency means the concentration at half of the fitted maximal effect; nearly all actives have a fitted effect of over 80% in size
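25 nM Mm-CPN + cpd, 10 min 37°C; + 10 uM ATP, 30 min 37°C; buffer 30 mM Tris pH 7.4, 100 mM KCl, 5 mM MgCl2, 1 mM DTT; Transcreener ADP HTRF detection 30 min RT.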
PLK1 PBD block: inhibitors of human PLK1 polo-box domain binding | 360,000 compounds, 2.8% hits | Potency, µM, for the others: max response, negative = inhibition, usual class: inhibitors | P53350 | AID 720504 | Plk1 PBD binding of FITC phosphopeptide, fluorescence polarization; further: potency means the concentration at half of the fitted maximal effect; series mostly up to about 57 µM; nearly all actives have a fitted effect of over 65% in size
Target sequence (P53350 whole entry, looked up, the tested form may be a part): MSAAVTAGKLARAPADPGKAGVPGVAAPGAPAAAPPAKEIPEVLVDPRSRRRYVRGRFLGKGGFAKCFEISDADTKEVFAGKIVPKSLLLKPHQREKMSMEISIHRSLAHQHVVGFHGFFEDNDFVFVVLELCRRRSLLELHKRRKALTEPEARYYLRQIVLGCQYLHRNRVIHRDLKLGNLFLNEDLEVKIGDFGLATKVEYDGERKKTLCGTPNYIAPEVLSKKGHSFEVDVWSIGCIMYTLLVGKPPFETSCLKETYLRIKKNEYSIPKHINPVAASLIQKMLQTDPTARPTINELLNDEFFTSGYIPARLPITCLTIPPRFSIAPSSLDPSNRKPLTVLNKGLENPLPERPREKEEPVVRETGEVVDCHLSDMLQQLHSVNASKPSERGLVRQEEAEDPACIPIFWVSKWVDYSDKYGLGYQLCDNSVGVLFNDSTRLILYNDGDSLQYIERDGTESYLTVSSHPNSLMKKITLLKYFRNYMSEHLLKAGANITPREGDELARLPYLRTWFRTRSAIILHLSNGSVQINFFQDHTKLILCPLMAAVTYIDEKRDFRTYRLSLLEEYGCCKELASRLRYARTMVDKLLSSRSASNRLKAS
VDR inh: blocks the human vitamin D receptor; P11473; VDR-SRC2-3 peptide fluorescence polarization, 2 h; Potency, µM, for inactives: max response, negative = inhibition, actives largely listed as inhibitors; 400,000 compounds, 0.93% hits; further: potency means the concentration at half of the fitted maximal effect
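Fluorescence polarization assay of small-molecule disruption of VDR binding to coregulator peptide SRC2-3. Compounds and controls pin-transferred, then read after 2 h incubation at ambient room temperature.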
CCT chaperon mod: changes cytosolic chaperonin activity; purified chaperonin ATPase assay, HTRF ADP detection, 30 min; activity change, % (concentration not given with the values), hits read low; 360,000 compounds, 0.3% hits; AID 651819; in the data active means activity change below about -30%
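Enzyme 40 or 20 nM (batch-dependent) in Tris pH 7.4/KCl/MgCl2/DTT; cpd 76 uM single point; ATP 10 uM; 30 min 37 °C; Transcreener ADP HTRF detection, 30 min RT; ratio 665/615.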
G9a block: blocks human histone lysine methyltransferase G9a. G9a H3K9 monomethylation, AlphaScreen, 2 h. Potency, µM (titrated, usually from 102 µM), without a hit: top-dose activity, negative = inhibition, actives largely listed as inhibitors. 350,000 compounds, 8.8% hits. AID 504332; further: potency means the concentration at half of the fitted maximal effect; nearly all actives have a fitted effect of over 75% in size
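Chemiluminescent proximity detection of H3K9 monomethylation, read after 10 min bead incubation in the dark. Reaction: 20 nM G9a, 500 nM biotin-H3K9 peptide, 20 uM SAM cofactor, 2 h, room temperature, following 15 min enzyme-compound preincubation.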
Sfp PPTase inh: Sfp phosphopantetheinyl transferase inhibition | AID 1490 | 310,000 compounds, 3.5% hits | Potency, µM, without a hit: largest response in the series, negative = inhibition, most hits filed as inhibitors | Q9F4F7 | Biochemical Sfp PPTase activity, qHTS;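 further: the enzyme is Sfp with the accession as filed and its product quenches rhodamine fluorescence; potency means the concentration at half of the fitted maximal effect; 0% = enzyme reaction without inhibitor and -100% = no enzyme wells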
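Reaction rates are the 30-min fluorescence difference (ex 525, em 598 nm) in wells containing 15 nM Sfp, 5 uM rhodamine-CoA and 12.5 uM BHQ-2-YbbR at pH 7.6 with 10 mM MgCl2.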
An asterisk follows results filed as active; ? = inconclusive; · = no result given; ! = a repeat was not active; [ ] = remark or other dose. Most compounds without a hit are left out; they make up all but 10% or so of the library. Unless noted, the call rests on the fitted dose curve; in most records, active means well fitted curve in the direction sought with a large enough effect; inconclusive means small, poorly fitted or top-dose-only effect, or another doubt; inactive means no such curve, though single readings can be large; an effect the other way counts as inactive or inconclusive. Unless noted, on the % scale 0 is the no-effect control and ±100 the full control effect.

SMILES	MmCpn inh	PLK1 PBD block	VDR inh	CCT chaperon mod	G9a block	Sfp PPTase inh
O=C(/C(=C/O)N=Nc1ccccc1Cl)c1ccccc1	1%	-5%	5%	0	40µM*	3%
COc1ccc(Cl)cc1-c1ccc(C(=O)O)s1	·	·	?	·	6%	-12%
Cc1ccc(S(=O)(=O)N[C@H]2COC(=O)[C@H](C)COC(=O)C/C=C\[C@H]2C)cc1	·	·	·	·	·	-5%
O=C(c1ccc(Cl)c(S(=O)(=O)N2CCOCC2)c1)N(Cc1nnc(-c2ccccc2Cl)o1)C1CC1	-2%	1%	15%	0	-11%	·
O=C(COc1ccccc1-c1nc(-c2ccccc2)no1)Nc1ccc([N+](=O)[O-])cc1	·	·	8%	·	?	·
CC(C)(NO)/C(=N/O)c1ccc(Br)cc1	3%	-6%	-11%	-1	32µM*	?
Cc1cc(NS(=O)(=O)c2ccc(Nc3nc(-c4sc(N)nc4C)cs3)cc2)no1	-2%	30µM*	?	-3	-10%[12.7 µM]	50µM*
CCC(CC)N1CCN(S(=O)(=O)c2ccc(OC)cc2)CC1	0%	-5%	11%	-1	3.5µM*	-23%
CCc1ccc(NC(=O)c2sc3nc(C)cc(C)c3c2NC(=O)c2ccccc2)cc1	·	·	2%	·	7%[59 µM]	·
CN(C)C(=O)CCN1CCOCC1	0%	24µM*	6%	-2	?	2%
Fc1ccc(/C=N/n2cnn(Cc3ccccc3Cl)c2=S)cc1	0%	24µM*	?	-3	20µM*	50µM*
S=C(c1ccc(-c2cc(Cl)ccc2Cl)o1)N1CCCCC1	-7%	-1%	-17%	-2	?	16µM*
COC(=O)C1=C(C)NC(=O)/C1=C\c1cc(C)n(-c2ccc(F)cc2)c1C	0%	-9%	5%	1	·	35µM*
Cc1ccc(NC2(c3ccccc3)C(=O)c3ccccc3C2=O)cc1F	·	·	0%	·	13µM*	·
Cn1nnc2sc3c(c2c1=O)CCCC3	-2%	?	-18%	1	?	50µM*
CN(C)CCCN1c2ccccc2Sc2ccc3ccccc3c21	·	-1%	-6%	-3	·	·
O=C(c1cc2cc(Br)ccc2[nH]1)N1CCc2ccccc21	-4%	-5%	-7%	-38*	22%	10%
O=C(NC1CCCC1)C(c1ccc(F)cc1)N(Cc1ccc(F)cc1)C(=O)CCl (configuration not stated)	-1%	-5%	-18%	-5	45µM*	6%
CC1=C(/C=C/C(C)=C/C=C/C(C)=C/C(=O)Nc2ccc(O)cc2)C(C)(C)CCC1	0%	-9%	-7%	-2	13µM*!	28%
C/C(=N\NS(=O)(=O)c1ccc([N+](=O)[O-])cc1)c1cccs1	4%	27µM*	?	0	45µM*	1%
COC(=O)c1cc2oc3ccccc3c2n1CC(=O)Nc1ccc(OC)c(OC)c1	·	·	11%	·	2%[59 µM]	·
Cc1cccc(C)c1OCC(=O)N(Cc1ccc(Cl)cc1)CC1CCCO1 (configuration not stated)	·	·	-5%	·	16%[59 µM]	·
O=C(CCN=C1NS(=O)(=O)c2ccccc21)OCC(=O)c1ccccc1Cl	3%	-7%	-16%	-2	56µM*	·
COc1ccc(-c2cc3ccc(O)c(CN4CCCC(C)C4)c3oc2=O)cc1OC (configuration not stated)	·	·	9%	·	28%[59 µM]	·
CCc1ccc(CN(Cc2ccco2)C(=O)COc2ccc(Cl)cc2C)cc1	·	·	1%	·	93%[59 µM]	·
SMILES	MmCpn inh	PLK1 PBD block	VDR inh	CCT chaperon mod	G9a block	Sfp PPTase inh
COc1ccccc1CCc1nnc(CCC(=O)NC(C)Cc2cccc(C)n2)o1 (configuration not stated)	-1%	24µM*	-26%	-3	-2%	20%
CCn1c(CN2CCN(c3ccc(Cl)cc3)CC2)nc2ccccc21	0%	0%	18%	-1	27%[59 µM]	-13%
COc1ccc(-n2c(C)cc(-c3csc(N)n3)c2C)cc1	-2%	-6%	20%	-1	8.9µM*	?
Cc1cc(C)nc(-n2nc(C)c3c2N(Cc2ccccc2C)C(=O)CC3c2ccc(Cl)cc2)n1 (configuration not stated)	·	·	10%	·	-37%[59 µM]	·
CCOC(=O)C1CCN(C(=O)CCNS(=O)(=O)c2ccc(C)cc2)CC1	2%	1%	3%	-3	4%[12.7 µM]	·
COc1ccc(Nc2nc(NC(C)(C)C)nc(N3CCCC3)n2)c(OC)c1	0%	-7%	7%	-1	40µM*	7%
CCOC(=O)c1ccc(CN(Cc2ccc(Cl)cc2Cl)S(=O)(=O)c2ccc(F)c(C)c2)cc1	·	·	5%	·	19%[59 µM]	·
CC1Nc2ccc(C(=O)NC3CCCCC3)cc2NC1=O (configuration not stated)	-1%	-9%	-7%	-4	35µM*	-9%
S=C(NCC1CCCO1)NC1CCCCC1 (configuration not stated)	-1%	-12%	10%	1	50µM*	11µM*
CCOC(=O)c1c(C)n(CCOc2ccccc2)c2ccc(O)cc12	2%	1%	-2%	2	4µM*	71µM*
Cc1ccc(C2CCN(C(=O)c3cnn(-c4ccc(C)c(C)c4)c3C3CCN(C(=O)OC(C)(C)C)CC3)C2)cc1 (configuration not stated)	·	·	3%	·	-29%[59 µM]	·
CCN(CC)CCNC(=O)C1CCN(c2cc(C)nc3c(-c4ccc(Cl)cc4)c(C)nn23)CC1	·	·	-18%	·	-25%[59 µM]	·
Cn1c(=O)oc2cc(S(=O)(=O)Nc3ccccc3)ccc21	-5%	21µM*	-12%	2	-30%	4%
COc1cc(OC)c(NC(=O)c2ccc3c(c2)N(Cc2ccc(C)cc2)CCS3)cc1Cl	·	·	-12%	·	1%[59 µM]	·
O=S(=O)(Nc1ccc(O)c(Sc2nc3ccccc3s2)c1)c1ccc(F)cc1	1%	-21%	-19%	0	5%[59 µM]	3%
CN(C)c1nc(-c2cccnc2)nc2ccccc12	·	·	-16%	·	1%[0.501 µM]	-17%
CC(=O)O[C@H]1C2=CO[C@H](C)[C@H]3[C@H]4C5=C([C@H](O)[C@H]6O[C@@H]6C5=O)[C@H](O[C@H]4C)[C@@]23C(=O)[C@H]2O[C@@H]21	·	·	·	·	·	11%
CC(=O)N(Cc1cccnc1)c1nc2c(C)cc(C)cc2s1	·	·	2%	·	?	·
Cc1ccc(NC(=O)COC(=O)C2CC2(Cl)Cl)cc1C (configuration not stated)	-4%	27µM*	1%	-5	-20%	0%
Cn1c(NN)nc2ccccc2c1=O	1%	4%	-5%	0	50µM*	18µM*
